# Experimental data published in the supplement of paper PMC6555819.
# System: RXRa DBDmut IVT, anti-RXR (DBD mutation: RXRa K156A/R161A, NR concentration 90 nM)
# Test: PBM binding z-score (relative to random genomic background probes); higher = stronger binding; sequences stand for … in GC…GCGATTGACAGCGTAGAATGAAGG
# How it was run: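 Probes were double-stranded and carried 34-nt variable regions with direct-repeat seeds, single-nucleotide variants, half-site ablations and random human genomic background sequences, printed on custom Agilent 4×180K protein-binding microarrays. Arrays were incubated 1 h with ligand-free nuclear receptor dimers in PBS pH 7.4, 2% milk, 0.02% Triton X-100, 1 mM DTT, 0.2 mg/mL BSA and 0.4 mg/ml salmon testes DNA. Antibodies against each partner (one per run) detected binding, and scanned fluorescence was regression-normalized. Binding z-scores use the random background probes as reference.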
row,Sequence,PBM binding z-score
1,AGAATGAGGTTATTAAGATCCGGGAATTGCGGTC,1.93
2,ATCTCTAGGTAAGACTCACTTCAGTGAAGAACGC,0.173
3,ACTAGCAGGCCAAGGGTCACTCAAGATTAGTCCG,0.678
4,TCATATAGGTAAAGGTGAAGGTCGAACGATATGA,0.787
5,TCTCGGAGGACACGACAGGTCAGAGCTCGACATC,0.685
6,CCTACTGGGCCATTAGGTCATTGATATCAACGTT,0.292
7,GCGACTGGGGCATCAGCAGGTTACCATGACTTAA,-0.0631
8,ATCGACAGGTCGACGAGGTGAGTATACACCGTTT,0.12
9,TAATATAGGTAAACAGGTGAAAGTCCGTAAGTTA,0.169
10,CCGACTGGGGCAGAAACGTTACCATACCATCCGG,-0.654
11,CCTCGGAGGACAGAGGGTCAGAGCTGTCCGCTTT,-0.382
12,TCTAGCAGGCCAGAGGGCCACTCAAGAGGTACGG,-0.104
13,CGAACTAGGTCATTGACAGGACAGTGAATAGTAA,2.33
14,CGTCCAAGGTCATAGGAGCTCAGTGAAGACAGAT,3.96
15,TCTATTACTTGATTAGGGCAACCGAAACAGCGGA,1.1
16,ATATGTAGGTTAAGGGTCAGTCAGGTTGGTTCGC,1.4
17,AGTCAAAGTTCACTAGGTAACGTGAGATTCAGCT,3.83
18,GCTATTAATTGAAAGGGCAACCGAATGATTCTCG,0.65
19,CCTAGCAGGACAATCTGGGTCACTCAAGGCTTGA,0.379
20,ACTATTAGTTGAGACGAGGTCAACCGATAGGTTG,1.57

row,Sequence,PBM binding z-score
1,TCGAGTAGGTGACCAATGGGGCATTCAGCTTTCT,-0.0137
2,CGAACTAGGTCATTGACAGAACAGTGAATAGTAA,2.74
3,CCTTACGGGTCACTGACAGGTTATACCATTTGGA,1.64
4,ACTAGCAGGCCAAGTTTGCGTCACTCAAACAAAG,0.079
5,TGTCTAAGTTCAAAGGTAACGTAAGTATCCACAC,4.28
6,CAAACTAGGTCACGAAAGGTCAAAGTCGAATGAC,2.39
7,TATACAGGGTCAAAGGCCAGGGTACGAATGTCGA,2.73
8,CAAGACAGGTGAGAAGGTAACTCAGCCTCGATTA,-0.536
9,GTAGCAAGGTGAATAGGTCGTTGATGAGTAGGCG,-0.689
10,CAGCCTAGGTCAGGGCCACTATAGGAGGAACGTT,0.123
11,CGAACTAGGTCAAGGACAGTGGATCTCCGCACGC,1.34
12,TCATTTAGGTAAACAGGTGAAAGTCCGTAAGTTA,1.59
13,CAAACTAGGTCACTGGAAGGTCAAAGTCCGCATG,1.96
14,TCATATAGGTATACAGGTGAAAGTCCGTAAGTTA,1.58
15,ATCTTTAGGTAAAAGTTCAGTGAATCCCGAGGAT,1.27
16,ACGAGTTGGTCAGCTGAGGTCACACACAATTCGG,1.82
17,TAGCCTAGGTCATCGGCCAGTATACCACGCGAAC,1.02
18,CCTCCTGGGCCATTCAGAGGTCATTGATCATATG,0.494
19,TAGCCTAGGTCATGCGGGCCATTATAGTGTCGGC,1.05
20,TAGTCTAGGTCATTCAGGGGCCAGTATAGAAAGC,2.05
